Shown are actives, neighbours in structure and some others; about 2.8% of the full set was active somewhere.
Pol beta inh: blocks human DNA polymerase beta activity | Pol beta primer extension/strand displacement, fluorescence kinetic | Potency, µM (titrated, usually from 114 µM), most hits filed as inhibitors | 1.3% of 340,000 active
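Enzyme-only controls used 10 nM Pol beta; buffer lacking enzyme served as negative control. Compound preincubated 15 min, then 50 nM substrate added; 0 and 10 min reads at room temperature.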
Pol kappa inh-1: inhibitors of human DNA polymerase kappa; Potency, µM (doses to about 107 µM), usual class: inhibitors; Q9UBT6; purified Pol kappa, fluorescent DNA synthesis assay, 10 min; 0.53% of 400,000 active; AID 588579
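Readout: fluorescence, taken kinetically at 0 and 10 min. Conditions: 10 nM Pol kappa, 15 min RT compound preincubation, 50 nM substrate final. Controls: enzyme-free buffer wells.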
PI5P4Ka inh: inhibitors of human PI5P4K alpha; PI5P4Kalpha enzyme, ADP-Glo luminescence, 60 min; hits give low values; max response, %; 1.2% of 330,000 active; AID 652105; active = max response of -50% or lower; inconclusive = between -30% and -50%; inactive = -30% or higher; also: value at the top dose of about 77 µM
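Enzyme plus substrate dispensed, test compounds pinned in, then ATP (5 microM final) added. After 60 min at RT, ADP-Glo reagent 1 for 45 min and reagent 2 for 30 min preceded luminescence imaging.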
POLI inh: inhibitors of human DNA polymerase iota; Pol iota fluorescent replication assay, 10 min; AID 588590; 1% of 390,000 active; Potency, µM (titrated, usually from 115 µM), actives largely listed as inhibitors
Target sequence (Q9UNA4 whole entry, looked up): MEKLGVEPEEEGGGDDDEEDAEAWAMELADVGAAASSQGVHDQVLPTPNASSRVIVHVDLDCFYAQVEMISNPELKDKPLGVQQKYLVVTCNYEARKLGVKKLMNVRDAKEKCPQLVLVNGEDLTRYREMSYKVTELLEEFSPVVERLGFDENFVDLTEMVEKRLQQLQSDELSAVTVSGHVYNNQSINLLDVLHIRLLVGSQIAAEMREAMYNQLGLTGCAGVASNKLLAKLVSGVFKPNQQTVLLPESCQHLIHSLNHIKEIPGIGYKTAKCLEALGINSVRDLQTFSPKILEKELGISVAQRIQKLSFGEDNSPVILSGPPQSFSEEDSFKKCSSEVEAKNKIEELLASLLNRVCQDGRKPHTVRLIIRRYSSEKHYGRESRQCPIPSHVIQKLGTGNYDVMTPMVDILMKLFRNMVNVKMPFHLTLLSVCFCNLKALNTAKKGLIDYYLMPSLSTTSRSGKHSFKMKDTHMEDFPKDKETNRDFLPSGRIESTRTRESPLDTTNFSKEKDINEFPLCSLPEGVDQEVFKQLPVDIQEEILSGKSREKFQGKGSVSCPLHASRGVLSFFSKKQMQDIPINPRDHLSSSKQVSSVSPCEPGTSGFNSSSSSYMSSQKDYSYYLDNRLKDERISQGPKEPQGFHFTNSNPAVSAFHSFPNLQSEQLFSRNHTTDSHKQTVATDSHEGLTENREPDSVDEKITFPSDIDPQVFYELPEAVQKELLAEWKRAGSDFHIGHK
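Pol iota at 10 nM preincubated 15 min with compounds at room temperature; reaction started with fluorescent substrate, 50 nM final. Fluorescence read kinetically at 0 and 10 min; buffer-only wells as negative control.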
WRN helicase inh: blocks human WRN helicase; Q14191; WRN helicase unwinding, fluorescent forked duplex, kinetic; Potency, µM (highest dose often 114 µM), actives largely listed as inhibitors; 0.46% of 360,000 active; AID 651768; also: nearly all actives have a fitted effect of over 55% in size
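Fluorescence dequenching readout, ex 525 nm/em 598 nm, kinetic mode: forked duplex DNA (100 nM final) with adjacent fluorophore and quencher unwound by WRN (20 nM final) with 2 mM ATP. Compound preincubation 15 min, room temperature.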
Pol eta inh-1: blocks human DNA polymerase eta activity. Q9Y253. recombinant Pol eta, fluorescent DNA replication assay. Potency, µM (doses to about 114 µM), hits mostly inhibitors. 1.2% of 390,000 active. AID 588591
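Pol eta (10 nM) was preincubated with compounds for 15 min at room temperature, after which fluorescent replication substrate (50 nM final) was added to start the reaction. Fluorescence was read kinetically at 0 and 10 min.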
PGK validate: validation of Trypanosoma brucei phosphoglycerate kinase inhibitors; shares compounds with Pol kappa inh-1; TbPGK coupled GAPDH assay, Kinase-Glo luminescence; Potency, µM (highest dose often 57.5 µM), usual class: inhibitors; 79% of 500 active; AID 686980; also: nearly all actives have a fitted effect of over 65% in size
POLI cherry-pick: Confirm cherry-picked inhibitors of human polymerase iota. Pol iota primer extension, TAMRA/BHQ fluorescence. shares compounds with Pol kappa inh-1. 77% of 1,500 active. Potency, µM, actives largely listed as inhibitors
Pol kappa inh-2: confirmation of human DNA polymerase kappa inhibitors; shares compounds with Pol eta inh-1; purified Pol-kappa, fluorescent strand-displacement substrate; Potency, µM, usual class: inhibitors; 76% of 920 active; AID 720501
Pol eta inh-2: confirmation of human DNA polymerase eta inhibitors. shares compounds with Pol eta inh-1. Pol eta primer extension, TAMRA/BHQ fluorescence, 10 min. Potency, µM, usual class: inhibitors. 64% of 2,600 active. AID 720502
Each line names hits and unclear results; the compound was inactive in the other large screens (follow-up assays come after a bar, where shown); ! = not active in a repeat. Unless noted, calls follow the shape of the dose curve; as a rule, active = well fitted curve in the direction sought with a large enough effect; inconclusive = small, poorly fitted or top-dose-only effect, or another doubt; inactive = no such curve, though single readings can be large; an effect the other way counts as inactive or inconclusive.

N=C1/C(=C/c2ccc(-c3cccc(C(=O)O)c3)o2)C(=O)N=C2SC=C(c3ccccc3)N12	Pol beta inh 28µM, Pol kappa inh-1 7.1µM, PI5P4Ka inh -83, POLI inh 4µM, WRN helicase inh 35µM, Pol eta inh-1 3.2µM | PGK validate 37µM | POLI cherry-pick 19 | Pol eta inh-2 7.6
CC(C)(C)C(=O)CN1C2=NCCCN2c2ccccc21	none
COCCNC(=O)/C(C#N)=C/c1c(N2CCN(C)CC2)nc2ccccn2c1=O	none
CNC[C@@H]1OCc2ccccc2-c2c(n(C)c3ccccc23)C(=O)N([C@H](C)CO)C[C@@H]1C	none (no result: Pol beta inh, Pol kappa inh-1, POLI inh)
CCc1ccc(NC(=O)COC(=O)c2ccccc2OCC(=O)N(C)C)cc1	none (no result: Pol beta inh, PI5P4Ka inh, WRN helicase inh, Pol eta inh-1)
COc1ccc(CCNC(=O)Cn2nc(C)c3c(C)n(-c4ccc(C)cc4)nc3c2=O)c(OC)c1	Pol beta inh 35µM, POLI inh inconclusive, Pol eta inh-1 inconclusive (no result: PI5P4Ka inh, WRN helicase inh) | POLI cherry-pick 67 | Pol kappa inh-2 27 | Pol eta inh-2 85
COc1ccc(NC(=O)c2nn(C)c3c2CS(=O)(=O)c2ccccc2-3)cc1Cl	none (no result: PI5P4Ka inh, WRN helicase inh)
COCCN(C(=O)c1cc2c(s1)CCC2)c1c(N)n(CC(C)C)c(=O)[nH]c1=O	Pol kappa inh-1 44.7µM, PI5P4Ka inh inconclusive, POLI inh 20µM, WRN helicase inh 44.7µM, Pol eta inh-1 8.91µM (no result: Pol beta inh) | POLI cherry-pick 21.2 | Pol kappa inh-2 18.9 | Pol eta inh-2 47.8
COc1ccccc1NC(C)=O	POLI inh inconclusive
C/C(N)=C(/C#N)C(=O)CSc1nnc(Nc2c(C)cccc2C)s1	Pol beta inh inconclusive, Pol kappa inh-1 79.4µM, PI5P4Ka inh -100.0, POLI inh inconclusive, WRN helicase inh inconclusive, Pol eta inh-1 17.8µM | POLI cherry-pick inconclusive | Pol eta inh-2 47.8
NC[C@H](O)c1ccc(O)c(O)c1	Pol kappa inh-1 0.708µM!, POLI inh 3.98µM! | POLI cherry-pick 1.5 | Pol eta inh-2 1.9
NC1=C(Cl)C(=O)c2ccc(S(N)(=O)=O)cc2C1=O	PI5P4Ka inh inconclusive, POLI inh 4µM, WRN helicase inh inconclusive, Pol eta inh-1 10µM (no result: Pol beta inh) | POLI cherry-pick 75 | Pol eta inh-2 38
O=C(O)CCCCCN1C(=O)/C(=C\c2cn(-c3ccccc3)nc2-c2cccs2)SC1=S	Pol kappa inh-1 inconclusive, POLI inh inconclusive, Pol eta inh-1 44.7µM | POLI cherry-pick 33.6 | Pol eta inh-2 inconclusive
COc1cc(C(O)CO)ccc1O (stereo unspecified)	none
